The record followed here is PubChem BioAssay AID1347048 (National Center for Advancing Translational Sciences (NCATS), 2019).

In all, about 76,000 compounds went through this assay and about 1,200 (1.6%) were called active. Where a call stands in place of a potency, no number is given. Roughly 4% stayed inconclusive and do not appear here. Calls follow the shape of the full dose curve. The sample as a whole holds a higher share of actives than the screen did.
Potency is read from the fitted curve at half-maximal effect.

Atrial natriuretic peptide receptor 1 (Homo sapiens), sequence (P16066 whole entry, looked up): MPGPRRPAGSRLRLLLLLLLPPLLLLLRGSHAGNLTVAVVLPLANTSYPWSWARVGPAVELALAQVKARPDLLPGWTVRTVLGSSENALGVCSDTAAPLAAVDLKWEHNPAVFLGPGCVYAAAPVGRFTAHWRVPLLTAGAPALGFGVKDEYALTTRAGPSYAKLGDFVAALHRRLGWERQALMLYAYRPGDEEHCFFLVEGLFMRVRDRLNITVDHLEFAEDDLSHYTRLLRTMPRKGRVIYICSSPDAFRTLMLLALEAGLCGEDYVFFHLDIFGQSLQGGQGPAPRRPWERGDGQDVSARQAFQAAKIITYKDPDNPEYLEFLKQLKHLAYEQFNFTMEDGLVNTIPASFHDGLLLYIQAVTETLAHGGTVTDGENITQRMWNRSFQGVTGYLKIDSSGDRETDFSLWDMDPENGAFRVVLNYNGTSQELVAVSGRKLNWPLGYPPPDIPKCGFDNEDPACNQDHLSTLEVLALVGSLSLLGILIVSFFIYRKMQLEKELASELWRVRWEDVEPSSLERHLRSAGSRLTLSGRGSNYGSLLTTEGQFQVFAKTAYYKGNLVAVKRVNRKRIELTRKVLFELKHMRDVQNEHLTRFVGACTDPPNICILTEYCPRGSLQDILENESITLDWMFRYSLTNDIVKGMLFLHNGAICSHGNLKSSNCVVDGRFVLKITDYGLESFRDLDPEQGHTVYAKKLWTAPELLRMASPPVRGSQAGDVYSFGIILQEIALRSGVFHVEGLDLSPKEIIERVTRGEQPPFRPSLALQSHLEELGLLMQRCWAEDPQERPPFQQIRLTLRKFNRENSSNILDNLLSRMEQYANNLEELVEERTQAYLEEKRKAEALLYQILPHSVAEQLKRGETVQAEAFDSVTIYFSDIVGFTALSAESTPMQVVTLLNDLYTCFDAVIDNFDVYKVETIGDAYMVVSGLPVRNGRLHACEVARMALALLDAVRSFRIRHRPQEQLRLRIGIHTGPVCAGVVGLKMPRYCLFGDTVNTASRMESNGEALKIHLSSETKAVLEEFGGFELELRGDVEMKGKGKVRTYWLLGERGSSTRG

This assay concerns the target Atrial natriuretic peptide receptor 1 (Homo sapiens) (UniProt P16066). Description: Natriuretic polypeptide receptor (hNpr1) antagonism - Primary qHTS. Also: nearly all actives have a fitted effect of over 60% in size. The following applies: HEK293 hNpr1 GloSensor cGMP, ANP-stimulated luminescence; series mostly up to 70.6 µM. An excerpt:
Pruritus or itch, is an irritating skin sensation that creates a need to scratch, and ranges from mildly unpleasant and passing to acute and persistent sensations. […] Conventional treatments include topical anti-inflammatory agents, anti-histamines, and emollients, which are aimed at managing the itchy sensation and not the underlying disease. The treatment of pruritus remains a diagnostic and therapeutic challenge. Neurotransmission in the spinal cord from primary pruriceptors to second order neurons is a necessary step that eventually results in the sensation of itch. At this synapse, primary pruriceptors use the neuropeptide natriuretic polypeptide B (NppB) to activate its cognate receptor Natriuretic polypeptide receptor 1 (Npr1) on second order neurons. Inhibition of this step is a new potential strategy to inhibit acute and chronic itch. In order to identify small molecular compounds that can inhibit the Npr1 receptor we developed a high-throughput assay to probe inhibition of the receptor guanylate cyclase Npr1. The assay was designed taking advantage of Promega's GloSensor[TM] technology (Fan, F. et al. 2008). It involves the expression of a cyclic guanosine monophosphate (cGMP) biosensor, comprised of a firefly luciferase variant that was coupled to the cGMP binding domain of human phosphodiesterase 5A, and loading of cells with a cell-permeable luciferase substrate to monitor cGMP production by Npr1 in real time in live cells. In detail, we generated human embryonic kidney 293 cells stably expressing the human Npr1 and the cGMP GloSensor[TM] pGS-40F. Stimulating these cells with the Npr1 agonists human NppA or NppB, luciferase-induced light production could be detected in a dose-dependent manner. We also generated HEK293 cells stably expressing human Npr2 and pGS-40F and cells only expressing pGS-40F to conduct secondary counter screens. In these cells, NppC or sodium nitroprusside were used to stimulate Npr2 or soluble guanylate cyclase which is endogenously expressed in HEK293 cells, respectively. REFERENCE F. Fan, B. F. Binkowski, B. L. Butler, P. F. Stecha, M. K. Lewis, K. V. Wood, Novel genetically encoded biosensors using firefly luciferase. ACS Chem. Biol., 2008, 3: 346-351 .
PROTOCOL TABLES (as described by Inglese J, Shamu CE and Guy RK. 2007) SEQUENCE No. (e.g., 1, 2, 3, etc.); […] (e.g., Cells, Incubation, Reagent, etc.); VALUE and DESCRIPTION. GLOSENSOR PROTOCOL 1. Cells. Seed 1500 HEK293 cGMP-sensor cells expressing hNpr1 per well in 4uL into Greiner 1536-well white/solid bottom high base, tissue culture-treated plates. 2. Incubation. Incubate plated cells at 37C in 5% CO2, 95% RH overnight. 3. Reagent. Add 1uL per well GloSensor reagent from Promega (2% final concentration) or CO2 independent media vehicle control to respective columns of Greiner 1536-well plates. 4. Incubation. Incubate plated cells at room temperature for 2 h, protect from light. 5. Compounds. Library compounds and A-71915 control added at 23 nL per well, transferred by Pin Tool. 6. Incubation. Incubate plated cells for 30 min. at room temperature, protect from light. 7. Detector. GloSensor baseline pre-read luminescence measured using CCD-based camera (Viewlux). 8. Compound. Add 1uL of hNppA peptide to 0.1 nM final concentration to stimulate hNpr1 or CO2 independent media as vehicle control. 9. Incubation. Incubate treated cells at room temperature for 20 min., protect from light. 10. Detector. GloSensor post-hNppA luminescence measured using CCD-based camera (Viewlux). NOTES (numbers refer to Sequence numbers above) 1. HEK293 cells expressing hNpr1 and GIP/pGS-40F grown to 85-95% confluence (48-72 h) in T175 culture flasks (CO2 independent media supplemented with 10% FBS, 1% Pen/Strep antibiotics and 1 ug/mL puromycin). Trypsinize and harvest cells from T175 culture flasks and filter through 40 um cell strainer. Cells counted with Invitrogen Countess (30,000,000 - 50,000,000 cells/flask). […]
(Quantitative high-throughput screening tests each substance at several concentrations.)
In the case of `Cc1nc(-c2ccccc2)cc([C@H]2CN3CC[C@H]2C[C@@H]3CNC2CCN(C)CC2)n1`, the Potency entry is “inactive”.
Take `COc1cc2c(cc1OCc1ccncc1)NC(=O)C21CCN(c2ncc(F)cn2)CC1`: the Potency is 20 µM (active).
With `COc1ccc(C(=O)N2[C@H]3CC[C@@H]2c2cnc(-c4ccccc4)nc2C3)c(OC)c1` the entry was “inactive”; with `COc1cc2c(cc1Oc1ccccc1)NC(=O)C21CCN(c2ccnc(C)n2)CC1`, “inactive”; with `CCC(CC)c1cc([C@H]2CN3CC[C@H]2C[C@@H]3CNS(=O)(=O)c2ccccc2C#N)nc(-c2ccncc2)n1`, “inactive”.
With `CCC(CC)c1cc([C@H]2CN3CC[C@H]2C[C@@H]3CNC(=O)NCc2ccccc2)nc(-c2ccncc2)n1` the figure was 11.2 µM (active); with `COc1cc2c(cc1OCc1ccccc1)NC(=O)C21CCN(C(=O)C(C)C)CC1`, “inactive”.
On to `Cc1nc(-c2ccccc2)cc([C@H]2CN3CC[C@H]2C[C@@H]3CNC2CCOCC2)n1`, for which the Potency result was “inactive”.
With `COc1cc2c(cc1OCc1ccccc1)NC(=O)C21CCN(CCC(C)C)CC1`, the Potency result is “inactive”.
To `CCCS(=O)(=O)NC[C@H]1C[C@@H]2CCN1C[C@@H]2c1cc(-c2ccccc2)nc(C)n1` belongs “inactive”; to `COc1cc2c(cc1Oc1cccc(N(C)C)c1)NC(=O)C21CCN(Cc2ccccn2)CC1`, 10 µM (active); to `COc1cc2c(cc1OCc1ccncc1)NC(=O)C21CCN(c2ncccn2)CC1`, “inactive”.
With `O=C(NCc1ccccc1)[C@H]1CN2CCC1C[C@@H]2Cn1cc(-c2ccc(F)cc2)nn1` (stereo not given in full) the entry was “inactive”.
To `COc1cc2c(cc1OCc1ccncc1)NC(=O)C21CCN(Cc2ccccn2)CC1` belongs “inactive”; to `CN(Cc1ccccc1)C[C@H]1CN2CC[C@H]1C[C@@H]2CNC(=O)Nc1cccc(C#N)c1`, “inactive”.
